{
  "source": "the OligoGym collection",
  "data": [
    {"target": "C2orf82", "assay": "pooled miR-30 sensor sort-seq; sequence = guide strand", "settings": "shRNA", "values": [
      {"sequence": "TTTCTCAGCGCGACGACCACGA", "sensor-assay potency score (higher = more potent)": 0.0474},
      {"sequence": "AACATCGTCTGTGAGCACCGCA", "sensor-assay potency score (higher = more potent)": 0.28},
      {"sequence": "TCGTCTGTGAGCACCGCAGGGG", "sensor-assay potency score (higher = more potent)": -0.778},
      {"sequence": "CTCCTGTGGAACATCGTCTGTG", "sensor-assay potency score (higher = more potent)": -1.6},
      {"sequence": "CTGTGGAACATCGTCTGTGAGC", "sensor-assay potency score (higher = more potent)": -2.1},
      {"sequence": "ACATCGTCTGTGAGCACCGCAG", "sensor-assay potency score (higher = more potent)": -1.82},
      {"sequence": "ATCGTCTGTGAGCACCGCAGGG", "sensor-assay potency score (higher = more potent)": -1.34},
      {"sequence": "ACGAGCGCCAGCACCACGCAGG", "sensor-assay potency score (higher = more potent)": -1.89},
      {"sequence": "TCTCAGCGCGACGACCACGAGC", "sensor-assay potency score (higher = more potent)": -1.5},
      {"sequence": "TGGAACATCGTCTGTGAGCACC", "sensor-assay potency score (higher = more potent)": -1.29},
      {"sequence": "TCCTGTGGAACATCGTCTGTGA", "sensor-assay potency score (higher = more potent)": -0.191}
    ]},
    {"target": "C3orf22", "assay": "pooled miR-30 sensor sort-seq; sequence = guide strand", "settings": "shRNA", "values": [
      {"sequence": "TGTACGGAAACTTCTTGGCAAA", "sensor-assay potency score (higher = more potent)": -1.61},
      {"sequence": "AACCTGTACGGAAACTTCTTGG", "sensor-assay potency score (higher = more potent)": -1.12},
      {"sequence": "TTCTTGGCAAAATTCTCCTGGG", "sensor-assay potency score (higher = more potent)": -0.771},
      {"sequence": "TTGGCACCAACCTCTTCTGCAG", "sensor-assay potency score (higher = more potent)": -0.633},
      {"sequence": "TCCTCCACTTCTTACTCTGGTG", "sensor-assay potency score (higher = more potent)": -1.52},
      {"sequence": "TTCGAGTCGTTTGTGACCTCCC", "sensor-assay potency score (higher = more potent)": 0.262},
      {"sequence": "TCTGTCAGCCACGACAACCTGT", "sensor-assay potency score (higher = more potent)": -0.668},
      {"sequence": "TTACTCTGGTGAGACTTCTTGC", "sensor-assay potency score (higher = more potent)": -0.146},
      {"sequence": "TCCACTTCTTACTCTGGTGAGA", "sensor-assay potency score (higher = more potent)": -1.65},
      {"sequence": "TTGCACAGTGGAGGTGGTGATG", "sensor-assay potency score (higher = more potent)": -1.21},
      {"sequence": "TTTATTAGCTTGGTGTAGCTTT", "sensor-assay potency score (higher = more potent)": 0.257},
      {"sequence": "AAAGGTTGCACAGTGGAGGTGG", "sensor-assay potency score (higher = more potent)": 1.05}
    ]},
    {"target": "C3orf33", "assay": "pooled miR-30 sensor sort-seq; sequence = guide strand", "settings": "shRNA", "values": [
      {"sequence": "TTTTTCATAATAACTTTCTTTT", "sensor-assay potency score (higher = more potent)": -0.968},
      {"sequence": "TATAAGTTCTCTGAACTTCAGT", "sensor-assay potency score (higher = more potent)": -0.164},
      {"sequence": "TTTGATGTCAGTCGAATGCTTC", "sensor-assay potency score (higher = more potent)": -0.51},
      {"sequence": "TTTAGCTCTTTTTGTAACCATG", "sensor-assay potency score (higher = more potent)": -1.58},
      {"sequence": "TAAATTTTGATGTCAGTCGAAT", "sensor-assay potency score (higher = more potent)": -0.673},
      {"sequence": "TACTCCAGCCAACTTAACCAGC", "sensor-assay potency score (higher = more potent)": -1.6},
      {"sequence": "TTGAATTTTTCTAAGTAACTTT", "sensor-assay potency score (higher = more potent)": -0.235},
      {"sequence": "TAACTTTCTTTTTTCAAGCTGA", "sensor-assay potency score (higher = more potent)": -0.0803},
      {"sequence": "TTCTTTTTCAGAGTCTTCCTTC", "sensor-assay potency score (higher = more potent)": 0.254},
      {"sequence": "TCAAGCTGAAATCTGATCCTGT", "sensor-assay potency score (higher = more potent)": 0.793},
      {"sequence": "TTGTTCATGTTGTCTTTCCATA", "sensor-assay potency score (higher = more potent)": -1.3},
      {"sequence": "TTAACAAGAACAGTTTTGCCAA", "sensor-assay potency score (higher = more potent)": -0.169}
    ]},
    {"target": "C3orf64", "assay": "pooled miR-30 sensor sort-seq; sequence = guide strand", "settings": "shRNA", "values": [
      {"sequence": "TTAATCACAAATGCTCTCCATG", "sensor-assay potency score (higher = more potent)": -0.629},
      {"sequence": "TAAACAAGTTGGAACACTCTGG", "sensor-assay potency score (higher = more potent)": 0.509},
      {"sequence": "TTTCCTACCACAAACAGTGTTA", "sensor-assay potency score (higher = more potent)": -0.00284},
      {"sequence": "TATATGGACAAAGAGAGTCTTT", "sensor-assay potency score (higher = more potent)": -0.594},
      {"sequence": "TTAGTTGATCTAAAAACCCAAG", "sensor-assay potency score (higher = more potent)": -1.13}
    ]}
  ]
}
